In the library only some 4.5% were active in any assay of this set; here they are far more common.
PfHsp90 set2: growth inhibition of PfHsp90-expressing yeast, primary screen, antimalarial PfHsp90 inhibitor project, S. cerevisiae, BacTiter-Glo luminescence, single point, set 2; AID 504621, 2011; 0.32% of 310,000 active; BacTiter-Glo ATP, 48 h; yeast lacking PDR1 and PDR3 efflux regulators; inhibition, % at 9.4 µM;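 active = every replicate shows inhibition above about 80%, whatever the replicate mean, limit read from the data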
tim10-1 inh: growth inhibitors of tim10-1 mutant yeast, primary screen, luminescence, uHTS; S. cerevisiae tim10-1 ts strain growth, BacTiter-Glo, 24 h; inhibition, % at 20 µM; 2.2% of 330,000 active; AID 463190, 2010;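 active = inhibition of at least 40%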;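 note: mutant grown at 25 °C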
tim23-1 inh: growth inhibitors of tim23-1 mutant yeast, primary screen, luminescence, uHTS; 1.3% of 330,000 active; S. cerevisiae tim23-1 growth, BacTiter-Glo luminescence, 24 h; AID 463212, 2010; inhibition, % at 20 µM;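 active = growth inhibition of the mutant yeast at or above 50%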;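 note: temperature-sensitive mutant grown at 25 °C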
NALP3 yeast inh: NALP3 inflammasome inhibitors in reconstituted yeast, primary screen, luminescence, uHTS | Yeast reconstituted NLRP3/ASC/caspase-1, beta-gal luminescence, 24 h | inhibition, % at 10 µM | 0.39% of 330,000 active | AID 2825, 2010;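 active = inhibition of 50% or more; inactive = inhibition below 50%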
SKKanGAS inh: S. pyogenes SKKanGAS growth inhibitors in kanamycin, primary screen, streptokinase expression inhibitor project, SKKanGAS strain, BacTiter-Glo luminescence; 6 h; inhibition, % at 7.5 µM; 1.3% of 300,000 active; AID 1662, 2009;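 active = mean replicate score, as percent of positive control median, at least 50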;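 note: strain carries kanamycin resistance gene driven by streptokinase promoter and grows in 40 µg/ml kanamycin; loss of luminescence reflects streptokinase promoter inhibition or plain growth inhibition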
TIM10 inh: growth inhibitors of isogenic TIM10 control yeast, primary screen, counter-screen for tim10-1 yeast inhibitor project, luminescence, uHTS; S. cerevisiae TIM10 strain growth, BacTiter-Glo luminescence, 24 h; 1.4% of 330,000 active; AID 463195, 2010; inhibition, % at 10 µM;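 active = inhibition of 40% or more at the single tested concentration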;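 note: wild-type TIM10 isogenic control strain grown at permissive 25 °C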
tim10-1 confirm: growth inhibitors of tim10-1 mutant yeast, confirmation, single concentration, luminescence, S. cerevisiae. shares compounds with tim10-1 inh. S. cerevisiae tim10-1 ts strain growth, BacTiter-Glo, 24 h. inhibition, % at 20 µM. 56% of 7,400 active. AID 463213, 2010;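 active = inhibition of yeast growth at or above a set limit in either of two repeat tests at 20 µM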;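 note: tim10-1 mutant grown at permissive 25 °C to find synthetic lethal compounds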
Each line names hits and unclear results; the compound was inactive in the other large screens (follow-up assays come after a bar, where shown); ! = not active in a repeat.

C=CCc1ccc(O)c(-c2cc(CC=C)ccc2O)c1	tim10-1 inh 43.0 | tim10-1 confirm 44.5
Cc1cc(Nc2ccccc2)n(-c2cccc(Cl)c2)n1	none
Cc1csc(NC(=O)CSc2nc3nc(C)cc(C)n3n2)n1	none (no result: SKKanGAS inh)
NC(=O)CSc1nc2cc([N+](=O)[O-])ccc2n1-c1cccc(C(F)(F)F)c1	none
COc1ccc2nc3sc(C(=O)N4CCN(C)CC4)cc3cc2c1	none
CCc1ccccc1NC(=O)Cn1nnc(C(=O)NCc2cccc(OC)c2)c1N	none
CCn1ccnc1CN1CCc2c([nH]c3ccccc23)C1C(C)(C)C (centres undefined)	tim10-1 inh 47 | tim10-1 confirm inactive
COc1ccc(/C=C/C(=O)NCCCNC(=O)/C=C/c2ccc(OC)c(OC)c2)cc1OC	none
COC(=O)C=CC(=NNc1ccccc1)c1ccccc1	none (no result: tim10-1 inh, tim23-1 inh, NALP3 yeast inh, SKKanGAS inh, TIM10 inh)
CC1(C)CC(=O)/C(=C(\O)c2ccccc2)C(=NCCc2ccccc2)C1	tim10-1 inh 45.0 | tim10-1 confirm inactive
Cc1cccn2c(=S)[nH]nc12	none (no result: tim10-1 inh, tim23-1 inh, NALP3 yeast inh, SKKanGAS inh, TIM10 inh)
COc1cc2c(C#N)c(N3CCCC3)nc(N)c2c(N)n1	tim10-1 inh 43! | tim10-1 confirm inactive
Cc1ccc(-c2ccc(/C=N/NC(N)=S)o2)cc1	tim10-1 inh 42 | tim10-1 confirm inactive
CCOc1ccccc1N1C(=O)CC(Sc2n[nH]c(-c3ccccc3)n2)C1=O (centres undefined)	tim10-1 inh 53 | tim10-1 confirm 53
Cc1ccccc1S(=O)(=O)c1c(C)cc(C)n(CC(C)C)c1=O	tim10-1 inh 48.0 | tim10-1 confirm inactive
Cc1oncc1C(=O)Nc1cccc(C#N)c1	none
CCC(=O)NNc1nc2c(C)cc(C)cc2s1	none
CC(C)CC1Nc2ncnc(N3CCOCC3)c2N(Cc2ccc(Br)cc2)C1=O (centres undefined)	none
COc1ccc(NC(=O)CCN=C2NS(=O)(=O)c3ccccc32)cc1S(=O)(=O)N(C)C	none (no result: SKKanGAS inh)
Cc1cc(C)c2nc(C(F)(F)F)c(C#N)c(N)c2c1	tim10-1 inh 41.6 | tim10-1 confirm inactive
COc1ccc(CCNC(=O)c2cc(-c3ccccn3)nc3ccccc23)cc1	none (no result: SKKanGAS inh)
c1nc(CCO[C@H]2CCCCO2)cc2cc3c(cc12)OCO3	none (no result: SKKanGAS inh)
CCOC(=O)n1c(=O)n(Cc2ccc(OC)cc2)c2ccccc21	tim10-1 inh 50 | tim10-1 confirm 46
COc1cc(C2C3=C(CC(C)(C)CC3=O)OC3=C2C(=O)CC(C)(C)C3)cc([N+](=O)[O-])c1O	tim10-1 inh 41 | tim10-1 confirm inactive
COc1cccc(NC(=S)Nc2cccc3ccccc23)c1	tim10-1 inh 55.3 | tim10-1 confirm inactive
CCOc1ccc2nc(NCCNC(=O)c3cc(OC)c(OC)c(OC)c3)c(C#N)cc2c1	none
Clc1ccccc1OCc1nnc(-c2ccccc2Br)o1	tim10-1 inh 48.6 | tim10-1 confirm 34.2
COc1cccc2sc(N(CCN(C)C)C(=O)/C=C/c3cccs3)nc12	none
CCOc1cc(-c2cc(-c3ccc(C)cc3)nc(N)c2C#N)ccc1O	tim10-1 inh 42 | tim10-1 confirm inactive
Cc1ccsc1C(=O)NNC(=O)CCN1CCN(c2ccccc2)CC1	none
COc1ccc(Cl)cc1NC(=S)NCCSc1ccc(C)cc1	tim10-1 inh 49 | tim10-1 confirm 40
CCC(C)c1ccc(NC(=S)Nc2ccc(OC)cc2C)cc1 (centres undefined)	tim10-1 inh 45 | tim10-1 confirm 36
Cc1ccc(-n2nnnc2SCC(=O)N2CCc3ccccc3C2)c(C)c1	tim10-1 inh 44 | tim10-1 confirm 32
CC1(c2ccccc2)CC(C)(C)N2C(=O)C3(C(C#N)=C(N)Oc4cc(O)ccc43)c3cccc1c32 (centres undefined)	none
C/C(=N\NC(=S)Nc1cccc(C)c1)c1cc2ccccc2o1	tim10-1 inh 47.4, SKKanGAS inh 66.6 | tim10-1 confirm 39.3
Cc1ccc(N(CC(=O)N2CCN(c3ccc(F)cc3)CC2)S(=O)(=O)c2c(C)noc2C)cc1	tim10-1 inh 41 | tim10-1 confirm inactive
Cc1cc(C)cc(Nc2nc3ccccc3c(=O)[nH]2)c1	none
Cc1ccc2c(c1)c1c(n2CCc2ccc(C)nc2)CCN(C)C1	none (no result: SKKanGAS inh)
O=C(/C=C\c1ccco1)Nc1ccc(N2CCN(C(=O)c3ccccc3)CC2)cc1	tim10-1 inh 42 | tim10-1 confirm 32
O=C(c1ccc(Cl)c([N+](=O)[O-])c1)N1CCCc2ccccc21	none
O=C(CN1CCN(C(=O)c2ccco2)CC1)Nc1ccc(Br)cc1	none
OC(CN1c2ccccc2Sc2ccccc21)Cn1nnc2ccccc21 (centres undefined)	none
Nc1nc(Nc2ccccc2F)sc1C(=O)c1ccccc1	none
CC(=O)Nc1ccc(S(=O)(=O)NCCOc2ccc(Cl)cc2C)cc1	none
CC(C)(C)C1C=C(Sc2ccccc2)C(=O)O1 (centres undefined)	tim10-1 inh 44 | tim10-1 confirm 35
Cc1nn(-c2nnc(NCc3ccccc3)nn2)c(C)c1Br	tim10-1 inh 49 | tim10-1 confirm inactive
O=C(N/N=C/c1ccc(O)cc1)NC12CC3CC(CC(C3)C1)C2	tim10-1 inh 50 | tim10-1 confirm 35
CCc1c(C)[nH]n(-c2nc(-c3ccccc3)cs2)c1=O	tim10-1 inh 50 | tim10-1 confirm 31
COC(=O)c1c(C)[nH]c(C(=O)NCc2ccco2)c1C	none (no result: PfHsp90 set2)
Cn1c(=O)c(C(=O)c2ccccc2)nc2ccccc21	none (no result: PfHsp90 set2)
O=C(CN1C(=O)c2ccccc2C1=O)c1ccccc1	none
Cc1nn(-c2ccccc2)c2c1C(c1ccc([N+](=O)[O-])cc1)C(C#N)=C(N)O2 (centres undefined)	none
Cc1cccn2c(=O)c(C=C(C#N)C#N)c(N3CCN(C)CC3)nc12	none
COc1ccc(S(=O)(=O)Nc2ccc(F)c(F)c2)cc1C(=O)N1CCOCC1	none
O=[N+]([O-])c1nn(-c2ccc(Cl)cc2)n(O)c1=NCc1cccnc1	tim10-1 inh 42.2 | tim10-1 confirm 30.4

Assay outcomes (PubChem BioAssay)
